# Assay outcomes (PubChem)
# In the library only some 4.6% were active in any assay of this set; here they are far more common.
# TRHR ag: qHTS for Small Molecule Agonists and Allosteric Enhancers of Human TRH Receptor: Primary Screen for Agonists. TRHR cells, calcium flux fluo-8, FDSS agonist mode. activation, % at 2 µM. 360,000 tested, 0.18% active. AID 493084, 2011; note: 0% is about no effect
#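 Agonist-mode FDSS calcium read (Ex 480/Em 530, 1 s cycles) in 1536-well TRHR cells with fluo-8 dye, after 10-cycle baseline and 23 nL compound addition; TRH at EC20 (10 nM final) added afterwards for the enhancer phase.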
# D1 antag: Antagonist of Human D 1 Dopamine Receptor: qHTS; D(1A) dopamine receptor (Homo sapiens), P21728; HEK293 TREx D1 cells, calcium flux, dopamine EC80; stronger effect = lower value; activity change, negative = inhibition, % at 10 µM; 360,000 tested, 3.2% active; AID 504652, 2011; in the data active = activity change below about -30%; note: % is set by controls: 0 for no effect and ±100 for the full control effect
# Target sequence (P21728 whole entry, looked up): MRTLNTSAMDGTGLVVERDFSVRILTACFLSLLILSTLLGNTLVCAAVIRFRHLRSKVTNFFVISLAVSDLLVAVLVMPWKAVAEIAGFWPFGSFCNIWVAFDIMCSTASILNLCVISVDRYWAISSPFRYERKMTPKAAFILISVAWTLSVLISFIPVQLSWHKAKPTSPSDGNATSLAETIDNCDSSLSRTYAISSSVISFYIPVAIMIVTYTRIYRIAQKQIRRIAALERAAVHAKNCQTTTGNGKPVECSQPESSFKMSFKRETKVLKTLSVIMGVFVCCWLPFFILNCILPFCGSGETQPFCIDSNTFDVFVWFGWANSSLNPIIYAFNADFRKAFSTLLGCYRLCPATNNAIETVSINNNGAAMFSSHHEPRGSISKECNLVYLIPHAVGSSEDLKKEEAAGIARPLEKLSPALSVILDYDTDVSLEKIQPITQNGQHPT
#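 Tetracycline-induced HEK293 Trex D1 cells, force-coupled to calcium, dye-loaded; compounds added and read 180 s, then EC80 dopamine added and calcium flux tracked kinetically another 180 s.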
# TRHR PAM: qHTS for Small Molecule Agonists and Allosteric Enhancers of Human TRH Receptor: Primary Screen for Enhancers | AID 493056, 2011 | Thyrotropin-releasing hormone receptor (Homo sapiens), P34981 | 360,000 tested, 0.66% active | TRHR cells, fluo-8 calcium fluorescence, EC20 TRH enhancement | enhancement, % at 2 µM; in the data active = enhancement above about 30%; note: 0% is about no effect
#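 TRHR-expressing cells loaded with fluo-8 calcium dye were read kinetically (ex 480/em 530) during compound addition, then stimulated with an EC20 of TRH (10 nM final). Enhancement of the Gq-mediated intracellular calcium response was scored.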
# D1 agonist: Allosteric Agonists of the Human D1 Dopamine Receptor: qHTS; HEK293 T-REx D1 cells, calcium flux, agonist mode; activation, % at 2 µM; 360,000 tested, 1% active; AID 504660, 2011; note: 0% is about no effect
#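 Tetracycline-induced HEK293 TREx D1 cells, force-coupled to calcium signalling, were dye-loaded with a no-wash calcium kit. Compound was pin-added after a 10 s baseline. Fluorescence was read kinetically at 1 cycle/s for 180 s, with calcium rises flagged as agonism.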
# D1 potentiator: Potentiators of Human D1 Dopamine Receptor: qHTS; D(1A) dopamine receptor (Homo sapiens), P21728; HEK293 TREx D1 cells, calcium flux, dopamine EC20 potentiation; potentiation, % at 10 µM; 360,000 tested, 0.036% active; AID 504651, 2011; in the data active = potentiation above about 30%; note: 0% is about no effect
# * hit, by the source's call; · = not tested or not shown. Cut-off read from the data, not from the text of the source, unless noted: active = activation above about 30%; inactive = the rest.
SMILES,TRHR ag,D1 antag,TRHR PAM,D1 agonist,D1 potentiator
O=C(NNC(=S)NCc1ccc(Cl)cc1)c1cccnc1,0,-35*,-4,3,-1
COc1cccc(-n2c(SC)nnc2-c2cnccn2)c1,0,-45*,-6,1,-2
COc1ccc(NC(=O)CSc2nnnn2-c2ccc(OC)cc2)cc1,0,-80*,6,-3,4
CC(C)OCCCNC(=O)C(NS(=O)(=O)c1ccc2c(c1)c(=O)n(C)c(=O)n2C)c1ccccc1 (stereo unspecified),-1,-44*,19,0,-1
O=C(CN1C(=O)NC2(CCCC2)C1=O)Nc1cc(S(=O)(=O)N2CCOCC2)ccc1OCC(F)(F)F,0,-50*,-7,2,-1
O=C(NCCc1ccccc1)c1cccc(S(=O)(=O)NCc2ccccc2)c1,1,1,0,4,-3
CC1CCCC(NCC(O)COC(c2ccc(F)cc2)c2ccc(F)cc2)C1C (stereo unspecified),2,17,-3,63*,-8
O=C(Cc1ccccc1)NCCc1cccc(Cl)c1,-1,-55*,6,27,-8
Cc1c(NC(=O)Nc2ccc3c(c2)OCO3)cccc1[N+](=O)[O-],1,-44*,-1,14,-10
Cc1ccc(Cn2c(SCc3cccnc3)nc3c2c(=O)n(C)c(=O)n3C)cc1,-1,14,-1,2,-1
COc1cc(CN(CCc2c(C)[nH]c3ccc(C)cc23)C(=S)NC(C)(C)C)cc(OC)c1OC,1,-25,-5,30*,-9
O=C(NCCCn1ccnc1)c1ccc(S(=O)(=O)N2CCOCC2)cc1,1,31,3,-2,3
CC(C)CN(C(=O)COC(=O)c1ccccc1SCC(=O)NC1CCCCCC1)C1CCS(=O)(=O)C1 (stereo unspecified),0,-42*,2,1,2
COC(=O)CSc1ncnc2c1cnn2Cc1ccccc1,-1,36,-2,42*,-3
O=C(c1n[nH]c2ccccc12)N1CCOCC1,0,·,-24,-1,-8
COc1ccc(S(=O)(=O)N2CCCOC2CNC(=O)C(=O)NCc2ccccc2F)cc1C (stereo unspecified),0,-32*,-4,6,-5
COc1ccc([C@H]2CC(=O)C=C(c3ccc(-c4ccccc4)c(F)c3)C2)cc1OC,0,·,-4,0,0
COc1cccc(Cn2nnc(C(=O)NCc3ccc(F)cc3)c2N)c1,0,-50*,4,1,-6
Cc1cc2c(s1)c1cnn(Cc3ccc(C(C)(C)C)cc3)c(=O)c1n2C,0,7,2,4,-1
Cc1ccc(C)c(Cn2c(=O)n(Cc3ccco3)c(=O)c3oc4ccccc4c32)c1,0,10,-3,1,-4
Cc1ccc(CC(=O)Nc2ccc(F)c([N+](=O)[O-])c2)cc1C,1,-35*,-1,9,-4
CC(N)C12CC3CC(C1)CC(C(C)N)(C3)C2 (stereo unspecified),0,-15,-5,2,7
Cc1ccccc1-c1nc(CN2CCCC(C(=O)NCc3cccnc3)C2)c(C)o1 (stereo unspecified),0,-3,1,3,-3
COc1ccc(NC(=O)C2=CC(c3ccc(C)cc3)=NS(=O)(=O)N2C)cc1,-1,-33*,-2,18,0
Cc1cc(-c2nnc3n2N=C(c2ccc(-c4ccccc4)cc2)CS3)n[nH]1,0,1,-6,63*,-4
SMILES,TRHR ag,D1 antag,TRHR PAM,D1 agonist,D1 potentiator
Cc1cc(C)n(-c2nc(SCCN(C)C)c3c4c(sc3n2)CCCC4)n1,0,3,38*,11,3
O=c1c2cc3c(cc2n(Cc2cccc(Cl)c2)c(=O)n1Cc1nc(-c2ccccc2)no1)OCO3,1,-52*,-4,3,-3
N#C/C(=C(/O)c1ccc(Cl)cc1)c1nc2ccccc2[nH]1,0,9,-3,3,8
CCOP(=O)(OCC)c1nc(-c2ccc(Br)cc2)oc1N1CCCCC1,-2,-45*,3,4,-9
COCCN=C1N[C@@H](c2cccc(C(F)(F)F)c2)C(C(=O)OC)=C(C)N1Cc1ccccc1,5,0,-4,32*,-5
CC(=O)N1CCc2cc(CNC(=O)Cc3ccc(F)cc3)ccc21,0,0,-3,0,-2
Nc1c(C(=O)NCc2ccccc2)nnn1Cc1cccc(Br)c1,0,2,0,2,-1
COCCCNc1nc2nonc2nc1N1CCN2CCCC2C1 (stereo unspecified),0,9,-3,1,-3
Cc1nnc(SCc2cc(=O)[nH]c(Nc3nc(C)c4cc(C)c(C)cc4n3)n2)s1,-1,-73*,1,0,-2
COc1cccc(C(=O)N2CCN(Cc3ccccc3C(F)(F)F)CC2)c1,0,-10,2,9,-2
CCOc1cc(CN2CCN(C(=O)c3ccco3)CC2)ccc1OC,2,14,0,-2,4
COc1ccccc1OCC(=O)Nc1ccc(S(=O)(=O)N2CCOCC2)cc1,0,-1,-3,0,-1
NC(=O)c1ccccc1NC(=O)CSC1=NCCS1,0,-1,-1,5,-4
CCc1cc2c(NCC3CCCO3)ncnc2s1 (stereo unspecified),0,-3,-3,5,-6
CCN(c1ccccc1)S(=O)(=O)c1ccc(NC(=O)c2ccco2)cc1,-1,-4,-1,9,0
O=C(NCCCN1CCc2ccccc2C1)Nc1ccc(Br)cc1,1,-26,-1,41*,-7
COCCn1c(SCc2cc(C(C)=O)ccc2OC)nc2cc(Cl)ccc2c1=O,0,-11,-4,0,-4
CN1CCN(CCCNC(=O)c2cn(C)c3ccc(S(=O)(=O)N(C)C)cc3c2=O)CC1,0,-6,-4,4,-4
CC(=O)N1N=C(c2cccc([N+](=O)[O-])c2)OC1(C)CC(=O)Nc1ccccc1 (stereo unspecified),0,-77*,11,2,-10
Cc1ccc2c(c1)C1CN(C)CCC1N2C(=O)c1ccc(Cl)c(S(=O)(=O)N2CCOCC2)c1 (stereo unspecified),1,-45*,-2,2,-5
Clc1ccc(-c2nnc3n2CCCS3)cc1,-1,23,34*,1,-1
O=C(Cc1ccc(-c2ccccc2)cc1)Nc1ccccc1,1,-12,10,33*,4
COc1ccc(CCNC(=O)CSc2cn(Cc3ccccc3)c3ccccc23)cc1OC,0,-4,-7,0,-6
COc1ccc(N2C(=O)CC(Nc3ccc(C(=O)O)cc3)C2=O)cc1OC (stereo unspecified),1,12,-2,2,2
CCCCNc1nc(-c2ccccc2)nc(-n2ccnc2)n1,-2,-38*,-3,1,-7
CC(C)(C)c1ccc(C(=O)Nc2cccc([N+](=O)[O-])c2)cc1,1,-16,3,10,-4
Cc1ccc(C)c(N2CCN(C(=O)c3ccc4[nH]c(C)c(C)c4c3)CC2)c1,0,-33*,23,0,-4
